Nrf2 activator = qHTS of Nrf2 Activators; AREc32 ARE-luciferase reporter (MCF7-derived line), luminescence, 24 h; Potency, µM (doses to about 46.1 µM), for inactives: at the highest dose activation, actives largely listed as activators; 410,000 compounds, 0.31% hits; note: potency is the fitted concentration of half-maximal effect; % of control where 0% means no effect; nearly all actives have a fitted effect of over 65% in size
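Steps: seed AREc32_Fluc cells (1000/well, 5% FBS OPTI-MEM); incubate overnight at 37 deg C; add 23 nL compound; incubate 24 hr; add Steady-Glo; hold 30 min RT; read luminescence.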
D3 ag = qHTS of D3 Dopamine Receptor Agonist: qHTS | D(3) dopamine receptor (Homo sapiens), P35462 | D3R DiscoveRx beta-arrestin cells, luminescence, 90 min | max activation, % | 410,000 compounds, 0.58% hits | AID 652048, 2013; in the data active = max activation above about 30%; note: 0% is about no effect
Target sequence (P35462 whole entry, looked up): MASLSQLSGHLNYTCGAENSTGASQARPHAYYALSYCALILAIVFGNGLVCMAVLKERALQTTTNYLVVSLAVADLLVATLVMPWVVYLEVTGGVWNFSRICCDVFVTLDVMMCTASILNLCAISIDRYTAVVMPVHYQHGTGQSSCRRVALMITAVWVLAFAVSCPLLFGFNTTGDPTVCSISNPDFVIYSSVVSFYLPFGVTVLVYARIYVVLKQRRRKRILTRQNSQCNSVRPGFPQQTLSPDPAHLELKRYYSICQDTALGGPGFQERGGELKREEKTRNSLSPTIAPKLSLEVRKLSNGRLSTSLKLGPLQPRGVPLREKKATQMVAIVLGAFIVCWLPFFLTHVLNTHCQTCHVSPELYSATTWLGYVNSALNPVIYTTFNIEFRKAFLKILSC
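Agonist mode: compounds and dopamine controls were applied to plated cells for 90 min at 37 degrees C after an overnight attachment at 1500 cells/well. Luminescent read-out followed 30 - 60 minutes at room temperature with DiscoveRx detection reagent.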
Glioma ERSR ind = qHTS for Inducers of the Endoplasmic Reticulum Stress Response (ERSR) in Human Glioma: qHTS | U87-MG GRP78 promoter luciferase reporter, 16 h | Potency, µM, for the others: at the top dose activation, most hits filed as activators | 420,000 compounds, 0.02% hits | AID 602332, 2012; note: potency is the fitted concentration of half-maximal effect; series mostly up to about 76 µM; % of control where 0% means no effect; nearly all actives have a fitted effect of over 35% in size
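ERSR induction read as luciferase luminescence (Bright-Glo, 10 min at room temperature) in stably transfected human U87-MG glioma cells exposed to compounds for 16 h, using GRP78 as sensor.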
D3 antag = qHTS of D3 Dopamine Receptor Antagonist: qHTS; D(3) dopamine receptor (Homo sapiens), P35462; D3R cells, DiscoveRx beta-arrestin luminescence, antagonist mode; active compounds read low; max response, negative = inhibition, %; 360,000 compounds, 2.5% hits; AID 652054, 2013; in the data active = max response below about -50%; inconclusive = no clear call, values can overlap the other calls; note: % is set by controls: 0 for no effect and ±100 for the full control effect
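Cells plated overnight at 1500 cells/well, then exposed to library compounds with dopamine controls for 90 minutes at 37 degrees C. DiscoveRx reagent added for 30–60 minutes at room temperature; luminescence read, quantitative HTS format.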
* hit, by the source's call; u = inconclusive; x = not tested or not shown. An excerpt weighted towards active compounds, which were near 3% of everything screened. Unless noted, calls come from the whole dose curve; as a rule, active = well fitted curve in the direction sought with a large enough effect; inconclusive = small, poorly fitted or top-dose-only effect, or another doubt; inactive = no such curve, though single readings can be large; an effect the other way counts as inactive or inconclusive.

SMILES	Nrf2 activator	D3 ag	Glioma ERSR ind	D3 antag
O=C(Cn1c(C(=O)N2CCN(C3CCCC3)CC2)cc2sccc21)c1ccccc1	0%	-37	-1%	-78*
S=c1[nH]nc(-c2ccc(Cl)cc2)n1/N=C/C=C/c1ccco1	u	-3	-3%	-80*
CC(=O)C1CCN(Cc2ccccc2)CC1	2%	-5	-7%	13
Cc1nc2c(c(=O)[nH]1)CSCC2	x	x	1%	x
COCCOc1ccc(C(F)(F)F)cc1NC(=O)c1ccc(C)cc1	11µM*	1	-3%	6
Cc1ccc(NC(=O)c2nc(S(=O)(=O)Cc3ccccc3C)ncc2Cl)cc1C	-2%	-32	-18%	-74*
COc1ccc(S(=O)(=O)N2CCN(C(=O)c3c(C)nn(-c4ccccc4)c3Cl)CC2)cc1	5%	-15	-1%	0
COc1cc(CN2CCN(c3cccc(Cl)c3)CC2)cc(OC)c1OC	0%	-18	-4%	-71*
O=C(Nc1ccccc1F)c1ccc(CN2CCN(c3ccccc3)CC2)cc1	0%	-2	0%	-54*
Cc1nonc1CN(C)C(=O)C1CC12CCN(C(=O)/C=C/c1cccc(Cl)c1)CC2 (configuration not stated)	x	x	-1%	x
COCC1CCCN(Cc2ccc3c(c2)CN(C(=O)c2cnn(C(C)C)c2)CCO3)C1 (configuration not stated)	x	x	-2%	x
Cc1ccc(S(=O)(=O)Nc2nc3n(n2)C(c2ccc(F)cc2)C=C(c2ccccc2)N3)cc1 (configuration not stated)	3%	39*	-1%	x
C/C=C1\COC(C(=O)NCCOCCO)(C(F)(F)F)C=C1C=C1CCCCC1 (configuration not stated)	x	x	0%	x
N#C/C(=C\c1ccc(O)c(O)c1)C(=O)NCCCCc1ccccc1	x	x	-3%	x
O=C(Nc1c(O)c2ccccc2[nH]c1=O)c1ccco1	10µM*	7	17%	10
O=C(Nc1cccc2cccnc12)c1c(Cl)cc(Cl)cc1Cl	x	x	-1%	x
CC(=O)N(C)C	x	x	-5%	x
CCOc1ccccc1C1N=C(c2ccc(OC)cc2)CC(c2ccccc2O)N1 (configuration not stated)	16µM*	1	u	-22
C(=C\c1ccnc2ccccc12)/c1ccc(N2CCN(c3ccc(/C=C/c4ccnc5ccccc45)cc3)CC2)cc1	x	x	-3%	x
O=C(NCC1CCC2(CCN(Cc3cccc4cccnc34)CC2)O1)c1ccco1 (configuration not stated)	x	x	1%	x
Oc1ccccc1C1Nc2cccc3cccc(c23)N1	u	2	2%	-7
CNC(=O)C1CCC(Cn2c(=O)c3sccc3n(CC(=O)Nc3cc(F)ccc3F)c2=O)CC1 (configuration not stated)	0%	2	-3%	x
CCN(CC)C(=O)Nc1ccc(OC[C@H](O)CNC(C)(C)C)c(C(C)=O)c1	x	x	-5%	x
CC(C)C[C@@H](C=O)NC(=O)[C@H](CC(C)C)NC(=O)[C@H](CC(C)C)NC(=O)OCc1ccccc1	x	x	-8%	x
CCCCOC(=O)c1ccc(NC(=S)NC(=O)c2c(Cl)cnn2C)cc1	0%	-3	-2%	-85*
SMILES	Nrf2 activator	D3 ag	Glioma ERSR ind	D3 antag
Cc1ccc(C(C)CCN2CCOc3ccc(CN4CCOCC4)cc3C2)o1 (configuration not stated)	x	x	-3%	x
COc1cc(NC(=O)[C@@H]2CCCN(S(=O)(=O)c3cccc4cccnc34)C2)cc(OC)c1OC	4%	43*	-3%	106
Cc1ccc2c(c1)=N/C(=N\c1[nH]c(O)c3ccccc13)N=2	-3%	0	u	-16
CC1(C)CC(C(=O)N2CCOc3ccc(CN4CCN(Cc5ccccn5)CC4)cc3C2)CCO1 (configuration not stated)	x	x	-3%	x
O=C(NCc1ccc2c(c1)OCO2)c1ccc(Br)cc1	3%	47*	-1%	-15
CSc1nccc(-c2cc(Cl)c3c(c2)CC(CNC(=O)c2ccc(C)nc2)O3)n1 (configuration not stated)	x	x	2%	x
Cc1ccc(NC(=S)NC2CC3CCCC(C2)N3Cc2cccs2)cc1 (configuration not stated)	-1%	-30	-4%	-71*
O=C(CN1C2=NCCCN2c2ccccc21)c1ccc(Br)s1	2%	-16	-4%	-54*
CC1CCC(NC(=O)CN2CCC(n3nnc4cc(F)ccc43)CC2)CC1 (configuration not stated)	0%	0	-5%	-67*
CCOC(=O)N1CCN(C(=O)COC(=O)CSc2ccc([N+](=O)[O-])cc2)CC1	0%	2	-6%	-52*
COC(=O)C1CCCN1C(=O)c1cccs1 (configuration not stated)	6%	-4	-4%	-76*
Cc1cc(C)nc(N/N=C/c2ccccc2)n1	0%	-33	5%	-29
COc1ccc(C(=O)C2CCCN(Cc3ccc4c(c3)OCCO4)C2)cc1F (configuration not stated)	0%	-29	-4%	-26
CN(C)CCCN(C(=O)c1cccs1)c1nc(-c2ccccc2)cs1	5%	-37	-1%	-53*
O=C(Nc1ccccc1O)c1ccc(Cl)cc1	13µM*	0	u	11
CC1(C)SC(=S)N(/N=C/c2ccccc2)C1N(O)C(=O)Nc1ccc([N+](=O)[O-])cc1 (configuration not stated)	8%	1	11%	-56*
CC(/C=N/NC(=O)c1cnccn1)=C\c1ccco1	8.9µM*	9	5%	10
CCOC(=O)c1sc2nc(CSc3ccccc3)nc(N3CCC(C(N)=O)CC3)c2c1C	0%	-18	-13%	-8
COc1cc(C(CCN2CCCCC2)c2c(OC)cc(OC)c3c(-c4ccccc4)cc(=O)oc23)cc(OC)c1OC (configuration not stated)	5%	0	-7%	-9
COCCCNC(=O)c1ccc([N+](=O)[O-])cc1	0%	23	-2%	9
COc1ccccc1C1NC=C([N+](=O)[O-])C=C1[N+](=O)[O-] (configuration not stated)	5%	-19	-1%	-62*
CCC(O)CNC(=O)c1cnn(-c2ncc3c(n2)-c2ccccc2CCC3)c1C1CC1 (configuration not stated)	x	x	0%	x
Cn1c2ccccc2c(=O)c2ccc(-c3ccc4c(c3)OCO4)cc21	0%	-21	-8%	26
OC[C@H]1O[C@@H](n2cnc3c2NC=NC[C@H]3O)C[C@@H]1O	x	44*	-5%	x
CN(C)c1ccc(/C=C/c2ccnc3c(O)ccc(O)c23)cc1	x	x	-1%	x
CCCCCN(CCCCC)C(=O)[C@H](CCC(=O)O)NC(=O)[C@H](Cc1ccc(OP(=O)(O)O)cc1)NC(C)=O	x	x	-1%	x
Cc1ccc(CNC(=O)c2ccc(N3CCC4(CC3)CC(c3ccccc3)=NO4)c(N)c2)cc1	0%	34*	-4%	36
CC(/C=N/NC(=O)c1cccnc1)=C\c1ccco1	u	-20	0%	-23

Screening data deposited in PubChem by National Center for Advancing Translational Sciences (NCATS).
